Data: PubChem BioAssay (NCATS)
Where “and” joins values, the source holds several entries; their conditions need not be identical. Identical values can stand only once. Inconclusive results are not listed. Entries that show only a call come without a potency. Calls of active or inactive are those of the source. Calls follow the shape of the dose curve; as a rule, active = well fitted inhibition curve with a large enough effect; inconclusive = small, poorly fitted or top-dose-only effect; inactive = flat fitted curve, though single readings scatter.

Columns and labels:
Assay in all cases: qHTS profiling for inhibitors of Plasmodium falciparum proliferation (AID 504749); also: nearly all actives have a fitted effect of over 60% in size
Conditions in all cases: P. falciparum in erythrocytes, SYBR Green DNA, 72 h; series mostly up to 28.7 µM
[1] = system: CP238
In short: (§1)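 Each compound contacts P. falciparum-infected red blood cells for 72 h at 37 C; lysis buffer (Tris, EDTA, saponin, Triton X, SYBR Green I) is added and fluorescence measured next morning; values normalized to controls.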

[2] = system: CP247
In short: as §1

[3] = system: CP250
In short: as §1

[4] = system: CP252
In short: as §1

[5] = system: CP256
In short: as §1

[6] = system: CP260
In short: as §1

[7] = system: CP262
In short: as §1

[8] = system: CP265
In short: as §1

[9] = system: CP266
In short: as §1

[10] = system: CP268
In short: as §1

[11] = system: CP269
In short: as §1

[12] = system: CP286
In short: as §1

[13] = system: CP291
In short: as §1

[14] = system: CP297
In short: as §1

[15] = system: CP305
In short: as §1

[16] = system: CP315
In short: as §1

[17] = system: CP325
In short: as §1

[18] = system: CP329
In short: as §1

[19] = system: CP335
In short: as §1

[20] = system: DFO2036
In short: as §1
Potency is read from the fitted curve at half-maximal effect.

Structure (SMILES) | Potency [1] | Potency [2] | Potency [3] | Potency [4] | Potency [5] | Potency [6] | Potency [7] | Potency [8] | Potency [9] | Potency [10] | Potency [11] | Potency [12] | Potency [13] | Potency [14] | Potency [15] | Potency [16] | Potency [17] | Potency [18] | Potency [19] | Potency [20]
CC[n+]1c(-c2ccccc2)c2cc(N)ccc2c2ccc(N)cc21 | 112 nM (active) and 355 nM (active) | 282 nM (active) and 631 nM (active) | 178 nM (active) and 355 nM (active) | 100 nM (active) and 282 nM (active) | 31.6 nM (active) and 63.1 nM (active) | 199 nM (active) and 398 nM (active) | 95.3 nM (active) and 107 nM (active) | 251 nM (active) and 794 nM (active) | 301 nM (active) and 601 nM (active) | 107 nM (active) and 379 nM (active) | 120 nM (active) and 478 nM (active) | 70.8 nM (active) and 158 nM (active) | 151 nM (active) and 601 nM (active) | 169 nM (active) and 478 nM (active) | 84.9 nM (active) and 379 nM (active) | 478 nM (active) and 1.69 µM (active) | 95.3 nM (active) and 379 nM (active) | 107 nM (active) and 426 nM (active) | 84.9 nM (active) and 239 nM (active) | 89.1 nM (active) and 251 nM (active)
OC(c1ccccc1)(c1ccccc1)C1CCNCC1 | inactive | inactive | inactive | inactive | inactive | inactive | inactive | inactive | inactive | inactive | inactive | inactive | inactive | inactive | inactive | inactive | inactive | inactive | inactive | inactive
C[C@H]1C(=O)O[C@@H]2CCN3CC=C(COC(=O)[C@](C)(O)[C@]1(C)O)[C@H]23 | inactive | inactive | inactive | inactive | inactive | inactive | inactive | inactive | inactive | inactive | inactive | inactive | inactive | inactive | inactive | inactive | inactive | inactive | inactive | inactive
CCCCCCCCCCCC[N+](C)(C)CCOc1ccccc1 | 7.94 µM (active) | 7.08 µM (active) | 7.94 µM (active) | 7.94 µM (active) | 5.62 µM (active) | 3.98 µM (active) | 5.36 µM (active) | 6.31 µM (active) | 15.1 µM (active) | 9.53 µM (active) | 10.7 µM (active) | 2.51 µM (active) | 8.49 µM (active) | 13.5 µM (active) | 8.49 µM (active) | 15.1 µM (active) | 9.53 µM (active) | 13.5 µM (active) | 6.01 µM (active) | 5.01 µM (active)
CCN(Cc1ccc(Cl)nc1)/C(=C/[N+](=O)[O-])NC | inactive | inactive | inactive | inactive | inactive | inactive | inactive | inactive | inactive | inactive | inactive | inactive | inactive | inactive | inactive | inactive | inactive | inactive | inactive | inactive
NC(=O)CN1CCCC1=O | inactive | inactive | inactive | inactive | inactive | inactive | inactive | inactive | inactive | inactive | inactive | inactive | inactive | inactive | inactive | inactive | inactive | inactive | inactive | inactive
CCNc1nc(Cl)nc(NCC)n1 | inactive | inactive | inactive | inactive | inactive | inactive | inactive | inactive | inactive | inactive | inactive | inactive | inactive | inactive | inactive | inactive | inactive | inactive | inactive | inactive
COP(=O)(OC)C(O)C(Cl)(Cl)Cl (stereo not given) | inactive | inactive | inactive | inactive | inactive | inactive | inactive | inactive | inactive | inactive | inactive | inactive | inactive | inactive | inactive | inactive | inactive | inactive | inactive | inactive
CN(C)C(=S)SSC(=S)N(C)C | 3.55 µM (active) | 2.82 µM (active) | 3.16 µM (active) | 3.98 µM (active) | 3.55 µM (active) | 0.891 µM (active) | 2.13 µM (active) | 3.98 µM (active) | 4.78 µM (active) | 3.01 µM (active) | 2.13 µM (active) | 1.26 µM (active) | 3.01 µM (active) | 4.26 µM (active) | 2.39 µM (active) | 4.78 µM (active) | 2.39 µM (active) | 3.79 µM (active) | 1.51 µM (active) | 2.82 µM (active)
CCN(CC)C(C)C(=O)c1ccccc1 (stereo not given) | inactive | inactive | inactive | inactive | inactive | inactive | inactive | inactive | inactive | inactive | inactive | inactive | inactive | inactive | inactive | inactive | inactive | inactive | inactive | inactive
Cc1ccc(N=CN(C)C=Nc2ccc(C)cc2C)c(C)c1 | inactive | inactive | inactive | inactive | inactive | inactive | inactive | inactive | inactive | inactive | inactive | inactive | inactive | inactive | inactive | inactive | inactive | inactive | inactive | inactive
CCC1(c2ccccc2)CCC(=O)NC1=O (stereo not given) | inactive | inactive | inactive | inactive | inactive | inactive | inactive | inactive | inactive | inactive | inactive | inactive | inactive | inactive | inactive | inactive | inactive | inactive | inactive | inactive
CCOC(=O)NC(O)C(Cl)(Cl)Cl (stereo not given) | inactive | inactive | inactive | inactive | inactive | inactive | inactive | inactive | inactive | inactive | inactive | inactive | inactive | inactive | inactive | inactive | inactive | inactive | inactive | inactive
CNC(=O)NC(O)C(Cl)(Cl)Cl (stereo not given) | inactive | inactive | inactive | inactive | inactive | inactive | inactive | inactive | inactive | inactive | inactive | inactive | inactive | inactive | inactive | inactive | inactive | inactive | inactive | inactive
C[C@]12CC[C@H]3[C@@H](CC=C4C[C@@H](O)CC[C@@]43C)[C@@H]1CC[C@@H]2O | inactive | inactive | inactive | inactive | inactive | inactive | inactive | inactive | inactive | inactive | inactive | inactive | inactive | inactive | inactive | inactive | inactive | inactive | inactive | inactive
O=C(O)c1nn(Cc2ccc(Cl)cc2Cl)c2ccccc12 | inactive | inactive | inactive | inactive | inactive | inactive | inactive | inactive | inactive | inactive | inactive | inactive | inactive | inactive | inactive | inactive | inactive | inactive | inactive | inactive
CC(C)NCC(O)c1ccc(N)c(C#N)c1 (stereo not given) | inactive | inactive | inactive | inactive | inactive | inactive | inactive | inactive | inactive | inactive | inactive | inactive | inactive | inactive | inactive | inactive | inactive | inactive | inactive | inactive
CC(C)(C)OC(=O)c1ncn2c1[C@@H]1CCCN1C(=O)c1c(Br)cccc1-2 | inactive | inactive | inactive | inactive | inactive | inactive | inactive | inactive | inactive | inactive | inactive | inactive | inactive | inactive | inactive | inactive | inactive | inactive | inactive | inactive
CCS(=O)(=O)C(C)(C)S(=O)(=O)CC | inactive | inactive | inactive | inactive | inactive | inactive | inactive | inactive | inactive | inactive | inactive | inactive | inactive | inactive | inactive | inactive | inactive | inactive | inactive | inactive
CC(C)C(Br)C(=O)NC(N)=O (stereo not given) | inactive | inactive | inactive | inactive | inactive | inactive | inactive | inactive | inactive | inactive | inactive | inactive | inactive | inactive | inactive | inactive | inactive | inactive | inactive | inactive
c1ccc2nc(N3CCNCC3)ccc2c1 | inactive | inactive | inactive | inactive | inactive | inactive | inactive | inactive | inactive | inactive | inactive | inactive | inactive | inactive | inactive | inactive | inactive | inactive | inactive | inactive
O=c1n(Cl)c(=O)n(Cl)c(=O)n1Cl | inactive | inactive | inactive | inactive | inactive | inactive | inactive | inactive | inactive | inactive | inactive | inactive | inactive | inactive | inactive | inactive | inactive | inactive | inactive | inactive
CCC(=O)O[C@H]1CC[C@H]2[C@@H]3CCC4=CC(=O)CC[C@]4(C)[C@H]3CC[C@]12C | inactive | inactive | inactive | inactive | inactive | inactive | inactive | inactive | inactive | inactive | inactive | inactive | inactive | inactive | inactive | inactive | inactive | inactive | inactive | inactive
NCc1cccnc1 | inactive | inactive | inactive | inactive | inactive | inactive | inactive | inactive | inactive | inactive | inactive | inactive | inactive | inactive | inactive | inactive | inactive | inactive | inactive | inactive
